From paper PMC5540273 (PLoS ONE, 2017)

How the values were obtained:
Conditions in all cases: concentration: 1 μM,replicates: in singlicate; n = 1
MTOR = test system: MTOR
MUSK = test system: MUSK
MYLK2 = test system: MYLK2
MYLK4 = test system: MYLK4
MYLK = test system: MYLK
MYO3A = test system: MYO3A
MYO3B = test system: MYO3B
NDR1 = test system: T1, NDR1
T1 construct: gene STK38

NDR2 = test system: NDR2
NEK10 = test system: NEK10
NEK11 = test system: NEK11
NEK1 = test system: NEK1
NEK2 = test system: NEK2
NEK3 = test system: NEK3
NEK4 = test system: NEK4
NEK5 = test system: NEK5
NEK6 = test system: NEK6
NEK7 = test system: NEK7
NEK9 = test system: NEK9
NIK = test system: T2, NIK
T2 construct: gene MAP3K14
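Also: KINOMEscan kinase panel screen.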

Compound	%Inh (MTOR) [%]	%Inh (MUSK) [%]	%Inh (MYLK2) [%]	%Inh (MYLK4) [%]	%Inh (MYLK) [%]	%Inh (MYO3A) [%]	%Inh (MYO3B) [%]	%Inh (NDR1) [%]	%Inh (NDR2) [%]	%Inh (NEK10) [%]	%Inh (NEK11) [%]	%Inh (NEK1) [%]	%Inh (NEK2) [%]	%Inh (NEK3) [%]	%Inh (NEK4) [%]	%Inh (NEK5) [%]	%Inh (NEK6) [%]	%Inh (NEK7) [%]	%Inh (NEK9) [%]	%Inh (NIK) [%]
NC(=O)c1cc(-c2ccccc2)cc2c(C3CCNCC3)c[nH]c12 [GSK301362]	3	21	40	99	15	0	0	0	0	24	0	0	10	7	4	12	0	3	21	0
Cl.Cl.Nc1nc(-c2ccc3c(N)n[nH]c3c2)cc(N2CCCC(NC(=O)c3ccccc3)C2)n1 (stereo not shown) [GSK2286775]	39	0	0	27	11	22	0	20	0	16	0	7	0	23	7	11	0	0	6	0
CC(C)Nc1cc(-c2ccc3c(N)n[nH]c3c2)nc(N)n1 [GSK2221681]	9	0	23	37	18	0	0	10	0	13	0	0	0	1	7	4	0	0	1	0
Cl.Cl.NC[C@H](CC1CCCCC1)NC(=O)c1cc(Br)c(-c2ccnc3[nH]ccc23)s1 [GSK1581427]	6	3	19	99.7	40	0	0	95.1	82	0	0	37	0	17	23	0	0	0	1	38
C[C@@H]1CCN(C(=O)CC#N)C[C@@H]1N(C)c1ncnc2[nH]ccc12	51	11	6	4	0	8	0	0	12	0	0	0	19	23	0	0	0	9	0	0
Cc1ccc2c(-c3ccncc3)c(-c3ccc(F)cc3)nn2c1.Cl [GW461484]	9	0	17	3	13	0	7	29	0	9	21	0	0	0	11	4	0	0	0	4
Cc1n[nH]c2ccc(-c3cc(OC[C@@H](N)Cc4ccccc4)cnc3-c3ccoc3)cc12.O=C(O)C(F)(F)F.O=C(O)C(F)(F)F [GSK507358]	1	6	25	15	14	80	28	14	16	5	0	1	0	0	0	0	0	11	30	87
Cc1occc1-c1nc(N)c(OC[C@@H](N)Cc2c[nH]c3ccccc23)cc1-c1cc2c(C)n[nH]c2cn1 [GSK1660450]	15	9	29	9	37	69	28	11	0	6	0	46	6	0	0	29	0	100	67	78
CCN(CC)CCOc1ccc(Nc2ncc3cc(-c4c(Cl)cccc4Cl)c(=O)n(C)c3n2)cc1 [SB-601273]	43	51	98.4	26	29	61	38	32	71	12	98.5	34	99.5	26	0	35	44	0	20	31
C[C@H]1Oc2cc(cnc2N)-c2c(nn(C)c2C#N)CN(C)C(=O)c2ccc(F)cc21	0	11	18	10	10	10	17	31	25	19	0	0	22	29	0	0	0	28	3	3
CCN(CC)CCCCNc1ncc2cc(-c3c(Cl)cccc3Cl)c(NC(=O)NC(C)(C)C)nc2n1	39	10	12	43	4	4	23	11	0	29	0	43	11	29	0	0	38	0	0	0
CN(C)CC(O)COc1ccc(Nc2nccc(-c3cnn4nc(N5CCOCC5)ccc34)n2)cc1 (stereo not shown) [GW767488]	6	0	38	46	48	33	0	49	0	80	47	44	14	96.1	37	0	64	86	55	0
C=CC(=O)Nc1cc2c(Nc3ccc(F)c(Cl)c3)ncnc2cc1OCCCN1CCOCC1 [GW781483]	15	0	0	18	0	0	3	4	1	17	0	0	0	18	0	3	0	11	22	6
Cl.Oc1cc(-c2nc(-c3ccccc3)[nH]c2-c2ccncc2)ccc1Cl [SB-386023]	0	0	0	11	0	27	0	10	0	0	18	0	0	0	10	0	28	14	0	1
